Results: PubChem BioAssay (Tox21)
Unmarked numbers belong to inactive results. Records with an inconclusive call do not appear. Entries that show only a call come without a potency. Activity calls are given as the source filed them. Unless noted, calls follow the shape of the dose curve; as a rule, active = well fitted curve in the direction sought with a large enough effect in the repeat runs; inconclusive = weak or mixed curves; inactive = no such curve, though single readings can be large; an effect the other way counts as inactive or inconclusive.

Tests used:
[1] = qHTS assay to identify small molecule antagonists of the sonic hedgehog signaling (Shh) pathway (AID 1259369; calls by dose curve; also: nearly all actives have a fitted effect of over 45% in size)
In short: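 Read-out is luminescence from a firefly luciferase gene controlled by the Gli1 response element, in 3T3Gli1-Luc cells pre-incubated 4hr then exposed to compounds and conditioned medium for 24hr.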

[2] = target: Estrogen receptor beta (Homo sapiens) (UniProt Q92731); test: qHTS assay to identify small molecule antagonists of the estrogen receptor beta (ER-beta) signaling pathway (AID 1259378; active = well fitted inhibition curve with a large enough effect in the signal ratio in the repeat runs, not every such curve was filed as active; the % refers to the signal ratio)
Chain of Estrogen receptor beta (Homo sapiens) (Q92731 whole entry, looked up): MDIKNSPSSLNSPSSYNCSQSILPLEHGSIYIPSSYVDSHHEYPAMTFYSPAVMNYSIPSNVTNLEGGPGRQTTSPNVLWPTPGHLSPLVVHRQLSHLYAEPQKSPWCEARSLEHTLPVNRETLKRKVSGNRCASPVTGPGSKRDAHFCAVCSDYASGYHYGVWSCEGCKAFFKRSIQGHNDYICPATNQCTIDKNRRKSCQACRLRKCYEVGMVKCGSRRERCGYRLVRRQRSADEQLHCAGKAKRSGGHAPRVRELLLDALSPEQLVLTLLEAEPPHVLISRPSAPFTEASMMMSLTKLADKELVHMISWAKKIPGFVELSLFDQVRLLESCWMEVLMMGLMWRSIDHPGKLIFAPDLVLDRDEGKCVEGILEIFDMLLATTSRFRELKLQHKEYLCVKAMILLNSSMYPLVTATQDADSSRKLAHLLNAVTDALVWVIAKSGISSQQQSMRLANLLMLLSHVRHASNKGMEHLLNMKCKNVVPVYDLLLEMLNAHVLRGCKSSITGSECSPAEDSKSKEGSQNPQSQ
In short: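 Antagonist mode: compounds added to beta-lactamase reporter HEK293T ER-beta-UAS cells stimulated with E2 (1nM final), 16 hr at 37C. LiveBLAzer B/G FRET substrate, 2 hours room temperature, fluorescence read-out.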

[3] = qHTS assay to identify small molecule agonists of the androgen receptor (AR) signaling pathway in the presence of an antagonist - cell viability counter screen (AID 1259379);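 also: MDA-kb2 human breast cancer cells carrying an MMTV luciferase reporter; series mostly up to about 92 µM; nearly all actives have a fitted effect of over 25% in size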
In short: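 Each compound was tested at 15 concentrations on MDA-kb2 cells in the presence of 3.0uM nilutamide. Viability was measured by CellTiter-Fluor fluorescence after a 16 hr incubation at 37C in a CO2-free atmosphere.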

[4] = qHTS assay to identify small molecule agonists of the estrogen receptor beta (ER-beta) signaling pathway - cell viability counter screen (AID 1259380); also: nearly all actives have a fitted effect of over 30% in size
In short: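 Compounds dissolved in DMSO were pin-transferred onto ER-beta-UAS-bla HEK293T cells that had settled 6 hr, and exposure ran 16 hr at 37C. Following the reporter read, CellTiter-Glo luminescence after 30 min at room temperature indicated cytotoxicity.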

[5] = qHTS assay to identify small molecule antagonists of the estrogen receptor beta (ER-beta) signaling pathway - cell viability counter screen (AID 1259382);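 also: HEK293T cells carrying ER-beta-UAS-bla reporter stimulated with estradiol; series mostly up to about 92 µM; nearly all actives have a fitted effect of over 55% in size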
In short: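 CellTiter-Glo ATP luminescence measured after the LiveBLAzer read in the same wells; ER-beta-UAS-bla HEK293T cells, 16 hr compound treatment with 1nM 17-beta-estradiol agonist at 37C, 5% CO2.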

[6] = target: Estrogen receptor (Homo sapiens) (UniProt P03372); test: qHTS assay to identify small molecule agonists of the estrogen receptor alpha (ER-alpha) signaling pathway in the presence of an antagonist (AID 1259383; calls by dose curve; also: top concentration of the series differs between compounds; nearly all actives have a fitted effect of over 15% in size)
Chain of Estrogen receptor (Homo sapiens) (P03372 whole entry, looked up): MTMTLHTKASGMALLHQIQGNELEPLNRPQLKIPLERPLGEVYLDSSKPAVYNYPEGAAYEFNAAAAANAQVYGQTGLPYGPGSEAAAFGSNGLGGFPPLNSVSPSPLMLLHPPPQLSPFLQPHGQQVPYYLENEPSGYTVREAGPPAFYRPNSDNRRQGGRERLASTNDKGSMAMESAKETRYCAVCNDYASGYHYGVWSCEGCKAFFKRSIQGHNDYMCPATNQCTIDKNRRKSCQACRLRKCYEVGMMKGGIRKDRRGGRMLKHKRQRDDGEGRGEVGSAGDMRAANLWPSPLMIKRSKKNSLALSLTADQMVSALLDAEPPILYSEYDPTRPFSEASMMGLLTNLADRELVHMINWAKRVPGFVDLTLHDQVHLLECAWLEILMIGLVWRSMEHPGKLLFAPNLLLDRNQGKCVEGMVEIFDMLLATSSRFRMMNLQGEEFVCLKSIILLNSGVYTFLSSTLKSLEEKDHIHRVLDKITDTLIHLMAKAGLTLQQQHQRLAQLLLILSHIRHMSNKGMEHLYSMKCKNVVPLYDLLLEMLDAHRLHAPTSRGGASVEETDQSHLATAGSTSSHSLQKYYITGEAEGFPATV
In short: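 Luminescent ERE-luciferase reporter, VM7Luc4E2 cells (endogenous ER-alpha); 10.0nM ICI-182,780 final; 15-point compound titration; 22hr at 37C; ONE-Glo, 30min RT.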

[7] = qHTS assay to identify small molecule agonists or antagonists of the thyroid stimulating hormone receptor (TSHR) signaling pathway - wild type cell line counter screen (AID 1259384; calls by dose curve)
In short: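 Counter screen in untransfected Hek293: compounds (15-point titration, triplicate) plus phosphodiesterase inhibitor Ro20-1724 added after 18 h plating; 30 min RT. Intracellular cAMP via competitive d2/cryptate immunoassay, 1 h incubation.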

[8] = target: Thyrotropin receptor (Homo sapiens) (UniProt P16473); test: qHTS assay to identify small molecule antagonists of the thyroid stimulating hormone receptor (TSHR) signaling pathway (AID 1259385; calls by dose curve; also: nearly all actives have a fitted effect of over 20% in size)
Chain of Thyrotropin receptor (Homo sapiens) (P16473 whole entry, looked up): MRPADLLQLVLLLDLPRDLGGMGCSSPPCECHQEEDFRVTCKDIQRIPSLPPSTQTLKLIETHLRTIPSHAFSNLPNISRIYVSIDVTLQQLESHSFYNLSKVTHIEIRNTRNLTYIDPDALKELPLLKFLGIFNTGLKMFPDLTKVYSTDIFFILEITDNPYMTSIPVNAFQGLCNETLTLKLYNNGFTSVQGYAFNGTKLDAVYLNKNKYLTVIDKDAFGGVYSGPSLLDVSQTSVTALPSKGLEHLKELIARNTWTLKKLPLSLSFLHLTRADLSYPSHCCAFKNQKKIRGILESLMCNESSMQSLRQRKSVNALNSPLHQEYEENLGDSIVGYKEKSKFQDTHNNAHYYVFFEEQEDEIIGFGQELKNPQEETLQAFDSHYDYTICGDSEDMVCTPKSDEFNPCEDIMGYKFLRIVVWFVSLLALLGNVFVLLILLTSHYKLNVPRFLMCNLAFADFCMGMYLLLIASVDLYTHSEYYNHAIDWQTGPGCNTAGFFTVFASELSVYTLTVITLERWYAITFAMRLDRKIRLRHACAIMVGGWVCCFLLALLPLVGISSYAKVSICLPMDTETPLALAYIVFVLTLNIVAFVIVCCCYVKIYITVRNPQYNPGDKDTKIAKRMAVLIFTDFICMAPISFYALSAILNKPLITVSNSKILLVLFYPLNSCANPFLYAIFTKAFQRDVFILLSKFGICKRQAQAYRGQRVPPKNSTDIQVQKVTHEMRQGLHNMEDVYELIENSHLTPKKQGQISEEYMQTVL
In short: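 Antagonist mode: compound-treated TSHR-expressing HEK293 cells were stimulated with 1.5 ng/mL TSH (final) in presence of Ro20-1724 for 30 min at RT. HTRF cAMP detection after 1 h; each compound tested at 15 concentrations, triplicate.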

[9] = qHTS assay to identify small molecule agonists of the estrogen receptor alpha (ER-alpha) signaling pathway in the presence of an antagonist - cell viability counter screen (AID 1259386);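 also: series mostly up to about 92 µM; cells exposed to compounds for 22 h at 37 °C before the viability read; nearly all actives have a fitted effect of over 30% in size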
In short: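 Using estrogen-depleted VM7Luc4E2 cells, the 15-concentration compound series was applied together with 10.0nM ICI-182,780 and incubated 22hr at 37C/5% CO2. Cell viability was then scored by CellTiter-Fluor.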

[10] = target: Progesterone receptor (Homo sapiens) (UniProt P06401); test: qHTS assay to identify small molecule agonists of the progesterone receptor (PR) signaling pathway (AID 1346784; calls by dose curve; also: nearly all actives have a fitted effect of over 30% in size)
Chain of Progesterone receptor (Homo sapiens) (P06401 whole entry, looked up): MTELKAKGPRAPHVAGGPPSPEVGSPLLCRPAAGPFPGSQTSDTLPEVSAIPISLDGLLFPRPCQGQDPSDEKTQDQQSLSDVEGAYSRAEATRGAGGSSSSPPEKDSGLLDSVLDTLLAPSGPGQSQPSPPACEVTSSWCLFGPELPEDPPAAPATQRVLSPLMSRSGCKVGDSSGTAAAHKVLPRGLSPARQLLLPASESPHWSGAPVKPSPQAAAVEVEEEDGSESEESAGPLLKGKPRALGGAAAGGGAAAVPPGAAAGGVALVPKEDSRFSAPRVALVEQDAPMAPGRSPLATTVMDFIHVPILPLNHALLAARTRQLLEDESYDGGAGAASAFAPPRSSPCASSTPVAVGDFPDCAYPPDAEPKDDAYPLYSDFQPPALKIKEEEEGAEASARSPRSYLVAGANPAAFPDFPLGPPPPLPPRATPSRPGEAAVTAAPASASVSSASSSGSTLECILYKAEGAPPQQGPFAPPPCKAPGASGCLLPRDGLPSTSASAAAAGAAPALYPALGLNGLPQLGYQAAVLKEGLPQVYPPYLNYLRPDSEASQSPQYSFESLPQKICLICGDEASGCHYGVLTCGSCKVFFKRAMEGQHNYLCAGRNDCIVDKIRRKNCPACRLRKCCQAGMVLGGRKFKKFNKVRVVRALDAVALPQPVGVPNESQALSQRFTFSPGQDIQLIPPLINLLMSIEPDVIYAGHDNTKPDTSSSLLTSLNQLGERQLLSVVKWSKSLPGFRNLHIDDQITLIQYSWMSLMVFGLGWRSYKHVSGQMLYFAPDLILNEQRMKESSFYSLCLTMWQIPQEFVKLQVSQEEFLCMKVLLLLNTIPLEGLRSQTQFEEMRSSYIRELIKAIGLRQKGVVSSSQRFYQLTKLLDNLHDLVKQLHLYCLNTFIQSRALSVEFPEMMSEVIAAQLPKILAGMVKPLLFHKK
In short: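 Cells (PR-UAS-bla HEK 293T, GripTite) were plated in assay medium containing 2% charcoal-stripped FBS and incubated 6 hr. Test compounds in DMSO were added for 16 hr at 37C. FRET substrate was then loaded for 2 hr at room temperature before fluorescence reading.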

[11] = qHTS assay to identify small molecule antagonists of the progesterone receptor (PR) signaling pathway - cell viability counter screen (AID 1346798); also: series mostly up to about 92 µM; nearly all actives have a fitted effect of over 50% in size
In short: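 Counter screen for cytotoxicity: viability of PR-UAS-bla HEK293T cells was measured with CellTiter-Glo luminescence following 16 hr compound exposure in the presence of R5020.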

[12] = qHTS assay to identify small molecule antagonists of the TGF-beta/Smad signaling pathway - cell viability counter screen (AID 1346824); also: nearly all actives have a fitted effect of over 50% in size
In short: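 Cytotoxicity counter-screen run in the same wells as the beta-lactamase Smad reporter read: CellTiter-Glo luminescence after 30 min at room temperature. HEK 293T SBE-bla cells had 5 hr compound exposure at 37 C with TGF-beta1 (0.25 ng/mL stock).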

[13] = qHTS assay to identify small molecule agonists of the TGF-beta/Smad signaling pathway - cell viability counter screen (AID 1346829); also: top concentration of the series differs between compounds; nearly all actives have a fitted effect of over 45% in size
In short: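 Cytotoxicity counter screen: CellTiter-Glo luminescence (30 min, room temperature) measured in the SBE-bla HEK 293T reporter wells after 5 hr compound treatment at 37 C and the 2 hr substrate step.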

[14] = qHTS assay to identify small molecule agonists of the TGF-beta/Smad signaling pathway (AID 1346859; active = well fitted activation curve with a large enough effect in the signal ratio in the repeat runs, not every such curve was filed as active; the % refers to the signal ratio; also: series mostly up to about 77 µM)
In short: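 Reporter line: HEK 293T with stably integrated SBE-controlled beta-lactamase. Compound exposure lasts 5 hr at 37 C and 5% CO2; substrate loading follows for 2 hr at room temperature, with emission read at 460 and 530 nm.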

[15] = target: Thyrotropin-releasing hormone receptor (Homo sapiens) (UniProt P34981); test: qHTS assay to identify small molecule antagonists of the thyrotropin-releasing hormone receptor (TRHR) signaling pathway (AID 1346877; active = well fitted inhibition curve with a large enough effect in the repeat runs, not every such curve was filed as active; also: series mostly up to about 51 µM)
Chain of Thyrotropin-releasing hormone receptor (Homo sapiens) (P34981 whole entry, looked up): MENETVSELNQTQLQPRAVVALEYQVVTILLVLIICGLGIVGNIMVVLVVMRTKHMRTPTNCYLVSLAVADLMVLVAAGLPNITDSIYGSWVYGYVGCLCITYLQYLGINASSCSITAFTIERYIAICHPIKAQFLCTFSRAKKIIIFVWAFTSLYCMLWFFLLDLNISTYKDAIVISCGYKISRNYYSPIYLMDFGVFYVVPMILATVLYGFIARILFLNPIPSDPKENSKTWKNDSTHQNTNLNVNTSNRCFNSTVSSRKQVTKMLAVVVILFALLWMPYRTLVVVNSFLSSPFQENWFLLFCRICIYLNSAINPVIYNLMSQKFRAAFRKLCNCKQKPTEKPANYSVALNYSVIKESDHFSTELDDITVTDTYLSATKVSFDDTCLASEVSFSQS
In short: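 Calcium signal in dye-loaded TRHR/HEK293 cells; compounds added 5 min before TRH (1 nM final); fluorescence monitored 3 min at 1 s steps.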

[16] = target: Thyrotropin-releasing hormone receptor (Homo sapiens) (UniProt P34981); test: qHTS assay to identify small molecule agonists of the thyrotropin-releasing hormone receptor (TRHR) signaling pathway (AID 1346891; calls by dose curve;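 also: HEK293 cells expressing TRHR with calcium dye readout; series mostly up to about 58 µM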)
In short: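 Cells: TRHR-Hek293, seeded and incubated 18 h. Dye loading: 2 h at 37 °C. Compound added from DMSO stock by pin tool. Read-out: kinetic calcium fluorescence over 3 min.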

[17] = target: Progesterone receptor (Homo sapiens) (UniProt P06401); test: qHTS assay to identify small molecule antagonists of the progesterone receptor (PR) signaling pathway (AID 1346795; active = well fitted inhibition curve with a large enough effect in the signal ratio in the repeat runs, not every such curve was filed as active; the % refers to the signal ratio; also: potency is read from the fitted curve at half-maximal effect)
In short: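 Antagonist mode: compounds tested against 1 nM (final) promegestone stimulation in HEK293T cells expressing PR-UAS-bla reporter, 16 hr at 37C, 5% CO2; beta-lactamase activity detected via B/G FRET substrate after 2 hr at room temperature.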

[18] = qHTS assay to identify small molecule agonists of the progesterone receptor (PR) signaling pathway - cell viability counter screen (AID 1346799; calls by dose curve; also: nearly all actives have a fitted effect of over 45% in size)
In short: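 Cells (PR-UAS-bla HEK293T) are plated at 3,000/well in 2% charcoal-stripped FBS medium, rested 6 hr, dosed and incubated 16 hr at 37C. CellTiter-Glo is then added and luminescence measured after 30 min at room temperature.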

[19] = target: Androgen receptor (Homo sapiens) (UniProt P10275); test: qHTS assay to identify small molecule agonists of the androgen receptor (AR) signaling pathway in the presence of an antagonist (AID 1259381; calls by dose curve; also: nearly all actives have a fitted effect of over 15% in size)
Chain of Androgen receptor (Homo sapiens) (P10275 whole entry, looked up): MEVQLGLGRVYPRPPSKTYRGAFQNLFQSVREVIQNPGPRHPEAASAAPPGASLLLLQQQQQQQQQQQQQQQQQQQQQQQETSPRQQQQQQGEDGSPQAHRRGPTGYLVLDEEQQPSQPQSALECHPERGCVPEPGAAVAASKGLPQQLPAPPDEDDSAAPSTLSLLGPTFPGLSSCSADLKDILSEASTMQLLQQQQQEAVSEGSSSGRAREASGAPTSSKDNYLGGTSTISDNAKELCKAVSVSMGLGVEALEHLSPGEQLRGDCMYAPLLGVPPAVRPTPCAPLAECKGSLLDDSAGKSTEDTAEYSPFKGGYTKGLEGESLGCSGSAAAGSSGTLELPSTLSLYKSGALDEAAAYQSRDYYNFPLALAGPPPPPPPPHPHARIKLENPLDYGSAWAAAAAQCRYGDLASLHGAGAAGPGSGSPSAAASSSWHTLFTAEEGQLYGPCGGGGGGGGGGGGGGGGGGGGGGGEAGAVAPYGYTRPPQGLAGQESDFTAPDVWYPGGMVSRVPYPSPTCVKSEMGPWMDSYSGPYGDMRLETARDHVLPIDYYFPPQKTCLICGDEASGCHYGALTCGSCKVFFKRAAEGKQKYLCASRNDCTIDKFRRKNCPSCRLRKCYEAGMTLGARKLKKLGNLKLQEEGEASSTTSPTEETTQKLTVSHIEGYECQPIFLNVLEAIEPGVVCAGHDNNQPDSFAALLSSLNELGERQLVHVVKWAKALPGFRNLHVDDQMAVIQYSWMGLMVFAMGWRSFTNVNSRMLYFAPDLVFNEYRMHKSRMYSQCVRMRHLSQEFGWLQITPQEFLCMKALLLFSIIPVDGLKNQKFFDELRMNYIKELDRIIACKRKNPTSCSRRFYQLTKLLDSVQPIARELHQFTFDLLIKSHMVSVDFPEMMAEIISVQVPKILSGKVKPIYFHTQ
In short: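 Plated MDA-kb2 cells (3,000/well) were pre-incubated 5hr, given nilutamide (3.0uM final) or buffer, then dosed with compounds in DMSO at 15 concentrations. Luciferase activity was quantified by luminescence after 16hr at 37C.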

SMILES	Potency [1]	Potency [2]	Potency [3]	Potency [4]	outcome [5]	Potency [6]	outcome [7]	Potency [8]	Potency [9]	Potency [10]	Potency [11]	outcome [12]	outcome [13]	outcome [14]	outcome [15]	Potency [16]	Potency [17]	Potency [18]	Potency [19]
CCC/C=C/CO	inactive	inactive	inactive	inactive	inactive	inactive	inactive	inactive	inactive	inactive	inactive	inactive	inactive	inactive	inactive	inactive			
OCc1c2ccccc2cc2ccccc12	inactive	inactive	inactive		inactive	inactive	inactive		inactive	inactive	inactive	inactive	inactive	inactive	inactive	inactive	54.6 µM (active)	inactive	
FC(F)(F)c1ccccc1	inactive	inactive	inactive	inactive	inactive	inactive	inactive	inactive	inactive	inactive	inactive	inactive	inactive	inactive	inactive	inactive	inactive		
Cn1cnc2c(F)c(Nc3ccc(Br)cc3Cl)c(C(=O)NOCCO)cc21	inactive	inactive	inactive		inactive				inactive	inactive	inactive	inactive	inactive	inactive			inactive		inactive
CCCCCCCCCCCCCCCCOP(=O)([O-])OCC[N+](C)(C)C	inactive	inactive	inactive		inactive		inactive	inactive		inactive	inactive	inactive	inactive	inactive			inactive		
OCCN1CCN(CCO)CC1	inactive	inactive	inactive		inactive		inactive	inactive	inactive	inactive	inactive		inactive	inactive	inactive	inactive		inactive	
COC(C)CCO (centres undefined)	inactive		inactive	inactive	inactive		inactive	inactive	inactive	inactive	inactive	inactive	inactive	inactive	inactive	inactive	inactive	inactive	inactive
